# Assay outcomes as filed in PubChem.
# Rows were chosen to be rich in hits. Some 6.5% of all compounds tested hit in one or more screens of this group.
# FMDV inh: antivirals against foot and mouth disease virus; FMDV antiviral cell-based qHTS; AID 1159524; Potency, µM (series often up to 57.9 µM), most hits filed as inhibitors; 410,000 compounds, 1.2% hits; calls by dose curve; tested in HEK293T cells; also: read-out not given here; nearly all actives have a fitted effect of over 45% in size
# MARV entry inh: blocks Marburg virus binding to or entry into cells. Marburg virus pseudotyped entry inhibition, cell reporter. 300,000 compounds, 1.8% hits. Potency, µM (highest dose often 37.8 µM), usual class: inhibitors. AID 540276; calls by dose curve; tested in HEK293 cells
# HCMV antiviral: inhibitors of human cytomegalovirus; 410,000 compounds, 4.5% hits; HFF cells, HCMV-luciferase reporter, 72 h; stronger effect = lower value; activity change, negative = inhibition, % at 57.5 µM; AID 1259415; in the data active = activity change below about -60%; inconclusive = no clear call, values can overlap the other calls; inactive = above about -39%
#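 Cell-based, HFFs, 1000 cells/well, 16 h 37C; cpds in DMSO + HCMV-luc, MOI 1 PFU/cell; 72 h 37C; OneGlo luminescence after 5 min RT; norm. to buffer vs Salinomycin 10uM.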
# LASV entry inh: blocks Lassa virus binding to or entry into cells. AID 540256. 300,000 compounds, 1.2% hits. Potency, µM (highest dose often 37.9 µM), most hits filed as inhibitors. Lassa virus pseudotype entry inhibition, cell reporter; calls by dose curve; tested in HEK293 cells; also: nearly all actives have a fitted effect of over 50% in size
# VACV mCherry inh: inhibitors of vaccinia virus infection (mCherry reporter signal) | Vaccinia virus mCherry reporter infection, fluorescence | Potency, µM (highest dose often 36.5 µM), usual class: inhibitors | 310,000 compounds, 0.63% hits | AID 720579; calls by dose curve; tested in A549 cells; also: nearly all actives have a fitted effect of over 35% in size
# VACV Venus inh: inhibitors of vaccinia virus (Venus reporter) | Vaccinia virus Venus reporter expression, fluorescence | 330,000 compounds, 0.46% hits | Potency, µM (series often up to 36.5 µM), hits mostly inhibitors; calls by dose curve; tested in A549 cells; also: nearly all actives have a fitted effect of over 30% in size
# A number is an active result; . = inactive; ? = inconclusive; / = no result given; + = active, no number; ! = a repeat was not active; [ ] = dose if it differs, or a comment.
SMILES,FMDV inh,MARV entry inh,HCMV antiviral,LASV entry inh,VACV mCherry inh,VACV Venus inh
CCCCn1c(C)csc1=Nc1cccnc1,.,.,-63,.,.,.
COc1ccc(CN2CC[C@H]3C=CC[C@@H](C(=O)Nc4ccc(Cl)cc4Cl)[C@H]3C2=O)cc1OC,/,/,/,/,.,?
Cc1cccc(-c2nc3c4ccccc4nc(NCc4ccc(Cl)cc4)n3n2)c1,.,?,.,/,.,.
O=C(CCNC(=O)c1ccccc1Cl)Nc1nc(-c2ccc(F)cc2)cs1,?,.,-80,?,.,.
Cc1ccc(S(=O)(=O)NCCN2CCOCC2)s1,.,/,-67,/,/,/
O=C1CCC[C@H]2[C@@H](Cc3ccccc3)[C@@H](NCC3CCCCC3)CC[C@]23CCCN13,/,/,.,/,/,/
CCc1ccc(NC(=O)Cn2c(=O)nc(-c3ccccc3F)c3cc(Cl)ccc32)cc1,.,/,.,.,.,.
CC(=O)N1CC(C)Sc2ccc(S(=O)(=O)NC(C)c3ccccc3)cc21 (stereo not given),.,/,-71.6,/,.[7.34 µM],.[7.34 µM]
Cc1cc(C)c(NS(=O)(=O)c2cccc3cccnc23)c(C)c1,.,.,.,.,.,.
COc1ccc(NC(=O)N(C)C[C@H]2Oc3c(NC(=O)c4nc5ccccc5s4)cccc3C(=O)N([C@@H](C)CO)C[C@H]2C)cc1,.,/,-103,/,.,?
CC(c1nnc(Sc2nnnn2-c2ccccc2)n1-c1ccc(F)cc1)N(C)C (stereo not given),.,.,?,.,13µM,?
CN(C)c1cc[n+](CC(=O)Nc2ccc(Oc3ccccc3)cc2)cc1,.,9.2µM,-97.8,?,.,.
COc1ccc(S[C@@H]2C[C@@H](C(=O)Nc3ccc4nccnc4c3)N(C3Cc4ccccc4C3)C2)cc1,.,/,/,/,.,.
O=C(Oc1ccccc1F)c1nc(SCc2ccccc2F)ncc1Cl,.,.,.,.,.,.
CCOc1ccc(CCN2C(=S)N([C@@H](Cc3ccc(O)cc3)CN3CCCC3CN3C(=S)NC[C@@H]3Cc3ccc(O)cc3)C[C@@H]2CC(C)C)cc1 (stereo not given in full),?,/,-79.5,/,?,?
COc1ccc(Nc2ncc(C(=O)N3CCC4(CC3)OCCO4)c3ccccc23)cc1,.,.,-76.3,.,/,.
CCCOC(=O)c1ccc(NC(=O)c2ccccc2[N+](=O)[O-])cc1,.,/,-100,/,/,/
COc1ccccc1NC1=CC(=O)CC(c2ccccc2)C1 (stereo not given),.,.,.,7.3µM,.,.
CCCCC(Sc1nc2cc3c(cc2c(=O)n1CCCC(=O)NCc1ccc(OC)cc1)OCO3)C(=O)OCC (stereo not given),.,/,.,.,?,?
CCCc1nc2c(C)cc(Br)cn2c1Cc1cccc(Cl)c1,/,/,.,/,/,/
Cc1noc(C)c1CSc1nc2sc(C)c(C)c2c(=O)n1C1CCCC1,.,12µM,.,.,/,/
Cc1ccc(CNC(=O)CSc2c3c(nc4ccc(Cl)cc24)CCCC3)cc1,.,.,.,.,.,.
Cc1ccc(C)c(N2CCN(c3ncnc4c3nc3n4CCCC3)CC2)c1,?,/,.,.,.,.
Nc1ncnc2c1ncn2[C@H]1O[C@@H](CSCC[C@@H](N)C(=O)O)[C@H](O)[C@@H]1O,.,/,/,/,.,.
CCCNC(=O)c1cc2c(c(-c3cccc(-c4cc5ccccc5o4)c3)n1)[C@H](CCO)N(C(=O)NC(C)C)C2,?,/,-88,/,?,?
SMILES,FMDV inh,MARV entry inh,HCMV antiviral,LASV entry inh,VACV mCherry inh,VACV Venus inh
CCC(CO)Nc1nc(CN2CCCCC2)nc2scc(-c3ccccc3)c12 (stereo not given),.,?,-69,.,.,.
N#C/C(=N\Nc1ccc([N+](=O)[O-])cc1)C(N)=S,.,?,-95.3,?,.,.
C=CC[C@@H](CC(=O)N[C@H](CO)Cc1ccccc1)C(=O)N[C@H](COC(=O)[C@@H](CC=C)CC(=O)OC(C)(C)C)Cc1c[nH]c2ccccc12,?,/,.,/,22.4µM,12.6µM
CCO[C@@H]1OC(C(=O)Nc2ccccc2)=C[C@H](c2ccc3c(c2)OCO3)[C@H]1CCCO,.,/,.,/,.,.
Cc1ccc(S(=O)(=O)N2CCN(c3nc(-n4ccnn4)nc4ccccc34)CC2)cc1,/,/,/,/,.,.
COc1ccc(-n2c(SCC(=O)NCC3CCCO3)nc3ccccc3c2=O)cc1Cl (stereo not given),.,/,-67,/,.,.
CCOC(=O)c1c(NC(=O)CN2CCCCC2)sc2c1CCN(C(=O)OCC)C2,/,?,-60,?,?,.
CCOC(=O)c1cccc(NC(=O)/C=C/c2cccc([N+](=O)[O-])c2)c1,?,.,.,.,/,/
O=C1CCC[C@H]2[C@@H](Cc3ccccc3)[C@@H](NS(=O)(=O)c3ccc(Br)cc3)CC[C@]23CCCN13,/,/,.,/,/,/
CC(=O)c1ccccc1-c1csc2ncnc(Sc3nnnn3C)c12,.,/,?,/,/,/
CCCN1C2CCCC1CC(NC(=O)c1cc(OC)c(OC)c(OC)c1)C2 (stereo not given),.,?,-104,.,.,.
C#CCN1C(=O)[C@]2(O[C@H](COc3ccccc3)CC3=CCCC32)c2c(Br)cccc21 (stereo not given in full),/,.,/,/,/,/
Cn1nnnc1Sc1ncnc2scc(-c3ccsc3)c12,16µM,/,-97,/,/,/
Cc1ccc(C(=O)c2cnc3cc4c(cc3c2S(=O)(=O)c2ccccc2)OCCO4)cc1,.,7.1µM,-94,.,?,?
CC1(C(=O)N/N=C/c2ccc([N+](=O)[O-])o2)CC1(Br)Br (stereo not given),.,?,-60.3,12.6µM,?,6.31µM
COc1cccc(CN(CC(=O)NCc2ccco2)C(=O)CNS(=O)(=O)c2ccccc2)c1,.,.,-61,.,.,.
O=C(CNC(=O)C1CCCCC1)OCCOc1ccccc1,/,/,/,/,.,.
Cc1cc(C)c(NC(=O)CSc2nc(COc3ccccc3)nc3ccccc23)c(C)c1,/,?,.,?,11µM,?
O=C(c1cc(-c2ccccc2Cl)nc2ccc(Br)cc12)N1CCN(c2ccccn2)CC1,?,?,-90.2,?,.,.
O=C(O)c1cccc(NS(=O)(=O)c2ccc(Cl)c(C(=O)Nc3cccc([N+](=O)[O-])c3)c2)c1,.,.,.,.,.,.
CC1CCN(CCCNC(=O)c2cn(C)c3ccc(S(=O)(=O)N4CCCC4)cc3c2=O)CC1,.,.,-108.0,.,/,/
O=C(/C=C/c1ccc(O)cc1)c1ccc(O)cc1O,?,10µM!,.,?,?,?
CCOC(=O)c1c(S(=O)(=O)NCC(=O)Nc2cccc(SC)c2)c(C)n(C)c1C,.,/,.,.,.,.
COc1ccc(S(=O)(=O)NN(C)C)cc1N(C)S(=O)(=O)c1ccc(Cl)cc1,.,.,-64,.,.,.
Cc1ccc(NC(=O)OC(C)N2CCCCC2)cc1NC(=O)OC(C)N1CCCCC1 (stereo not given),.,5µM,.,?,.,.
O=C(NCCc1ccccc1Cl)c1ccc2c(c1)nc1n2CCCCC1,25.1µM,/,-80.6,?,.,.
Cc1cnc(-n2ncc(C(=O)NCCc3ccncc3)c2-c2cccs2)nc1-c1ccc(F)cc1,.,/,/,/,.,.
COc1ccc(N2CCN(S(=O)(=O)CCNC(=O)Cc3ccc(OC)c(OC)c3)CC2)cc1,.,/,.,.,.,.
NC(=S)Nc1cccc2cccnc12,.,.,-78.6,.,/,.
